# Target: PSPH
# Test: pooled miR-30 sensor sort-seq; sequence = guide strand
# Conditions: shRNA
row,Sequence,sensor-assay potency score (higher = more potent)
1,TCTTCTCTGATGACCGTGCTGT,0.253
2,AACCTGAACATTTCGCTCCTGT,0.681
3,AAAACCTGCATATTCACCGTTA,0.263
4,TCACTTTTCCTTTTCCACCAGA,-0.287
5,TGCTATGAGTCTCTGCACCTGC,0.0571
6,TAACTTGTAAAAATTCATCTGA,0.913
7,TTTGGCGTTATCCTTGACTTGT,-1.02
8,TAAGCAAACAGTATCAATCTGT,0.453
9,TTAAAGTAGAATTTCAGCCTAT,0.23
10,TTATCCTTGACTTGTTGCCTGA,-0.324
11,TTGCTCTGCTATGAGTCTCTGC,-0.739

# Target: PSRC1
# Test: as above
# Conditions: shRNA
row,Sequence,sensor-assay potency score (higher = more potent)
1,TCTGGAGTCACCAACACTGTTA,-0.586
2,TATCATTACTCCGGAGTCGAGG,-0.921
3,TCGGACAGGACTATCCTTCAGC,-0.556
4,TTCGAGTTGACAGAGAATCCGG,0.0316
5,TTGACAGAGAATCCGGAGGTAG,-1.05
6,TAGGCTGAGCCTCACACCCTGG,-1.11
7,TATTTGTTCATTTCACTGCTGG,0.584
8,TTTCCCGCACTCTGTGTCCTGC,-0.995
9,TCGCTGGGAAACAGGAACCTTG,-1.78
10,TCGAGTTGACAGAGAATCCGGA,0.42
11,TTTGCTACTGAAGTCTTGCTTG,-0.274

# Reference: the OligoGym collection
